T1: SPRED3 1-117 WH1 (domain begin residue: 1, domain end residue: 117), Q2MJR0
T1 chain: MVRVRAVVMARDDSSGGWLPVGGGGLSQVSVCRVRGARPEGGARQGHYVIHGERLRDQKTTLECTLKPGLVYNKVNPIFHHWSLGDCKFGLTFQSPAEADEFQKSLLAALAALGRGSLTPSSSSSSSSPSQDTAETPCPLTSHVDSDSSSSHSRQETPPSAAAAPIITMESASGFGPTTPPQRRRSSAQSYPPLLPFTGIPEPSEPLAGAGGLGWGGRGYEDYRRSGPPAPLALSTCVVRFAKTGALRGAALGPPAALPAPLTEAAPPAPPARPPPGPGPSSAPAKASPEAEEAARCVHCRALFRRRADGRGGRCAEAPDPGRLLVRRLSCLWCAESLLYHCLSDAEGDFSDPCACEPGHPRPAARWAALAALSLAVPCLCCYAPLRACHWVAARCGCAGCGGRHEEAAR

T2: SPSB2 26-221 SPRY (domain begin residue: 26, domain end residue: 221), Q99619
T2 chain: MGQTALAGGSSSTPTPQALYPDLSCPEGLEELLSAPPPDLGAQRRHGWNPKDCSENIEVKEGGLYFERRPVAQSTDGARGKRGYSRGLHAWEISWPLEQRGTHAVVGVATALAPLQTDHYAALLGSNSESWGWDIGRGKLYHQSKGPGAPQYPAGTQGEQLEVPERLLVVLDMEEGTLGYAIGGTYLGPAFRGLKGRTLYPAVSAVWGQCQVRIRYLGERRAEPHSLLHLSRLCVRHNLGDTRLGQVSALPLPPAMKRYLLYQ

T3: SPRED2 1-124 WH1 (domain begin residue: 1, domain end residue: 124), Q7Z698
T3 chain: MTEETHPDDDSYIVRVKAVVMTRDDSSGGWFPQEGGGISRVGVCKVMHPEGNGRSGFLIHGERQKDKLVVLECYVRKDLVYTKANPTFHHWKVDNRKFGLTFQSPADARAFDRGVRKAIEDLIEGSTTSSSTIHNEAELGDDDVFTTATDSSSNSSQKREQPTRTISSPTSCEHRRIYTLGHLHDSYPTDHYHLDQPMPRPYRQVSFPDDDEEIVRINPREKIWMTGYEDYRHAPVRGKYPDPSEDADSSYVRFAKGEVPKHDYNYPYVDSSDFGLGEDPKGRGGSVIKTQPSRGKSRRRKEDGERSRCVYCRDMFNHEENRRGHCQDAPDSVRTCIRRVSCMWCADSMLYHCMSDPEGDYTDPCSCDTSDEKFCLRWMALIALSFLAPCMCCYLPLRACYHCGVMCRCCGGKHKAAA

T4: SND1 650-910 TUDOR+SNase (domain begin residue: 650, domain end residue: 910), Q7KZF4
T4 chain: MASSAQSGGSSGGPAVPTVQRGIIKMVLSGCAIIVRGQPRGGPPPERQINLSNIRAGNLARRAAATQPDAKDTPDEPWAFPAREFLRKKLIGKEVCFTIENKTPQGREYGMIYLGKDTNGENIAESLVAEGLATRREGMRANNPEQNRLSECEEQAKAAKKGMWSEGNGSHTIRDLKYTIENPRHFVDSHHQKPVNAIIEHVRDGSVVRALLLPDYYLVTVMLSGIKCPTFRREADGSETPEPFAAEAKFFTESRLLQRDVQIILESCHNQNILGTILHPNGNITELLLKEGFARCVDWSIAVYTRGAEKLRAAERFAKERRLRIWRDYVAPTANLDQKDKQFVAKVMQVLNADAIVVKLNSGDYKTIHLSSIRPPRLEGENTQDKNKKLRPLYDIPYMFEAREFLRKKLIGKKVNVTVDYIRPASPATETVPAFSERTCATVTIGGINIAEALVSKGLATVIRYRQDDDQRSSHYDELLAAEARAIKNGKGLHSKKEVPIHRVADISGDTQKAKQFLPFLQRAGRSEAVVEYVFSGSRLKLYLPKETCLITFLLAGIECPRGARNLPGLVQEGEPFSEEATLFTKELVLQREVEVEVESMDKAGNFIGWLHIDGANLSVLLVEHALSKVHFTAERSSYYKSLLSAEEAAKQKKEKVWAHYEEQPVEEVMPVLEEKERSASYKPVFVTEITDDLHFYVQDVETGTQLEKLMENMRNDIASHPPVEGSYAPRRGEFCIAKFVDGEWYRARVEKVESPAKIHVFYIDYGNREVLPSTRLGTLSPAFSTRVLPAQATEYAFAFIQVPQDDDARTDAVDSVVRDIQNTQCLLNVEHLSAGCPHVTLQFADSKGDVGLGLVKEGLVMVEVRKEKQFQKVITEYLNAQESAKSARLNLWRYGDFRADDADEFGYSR

T5: SHC1 149-317 PID (domain begin residue: 149, domain end residue: 317), P29353
T5 chain: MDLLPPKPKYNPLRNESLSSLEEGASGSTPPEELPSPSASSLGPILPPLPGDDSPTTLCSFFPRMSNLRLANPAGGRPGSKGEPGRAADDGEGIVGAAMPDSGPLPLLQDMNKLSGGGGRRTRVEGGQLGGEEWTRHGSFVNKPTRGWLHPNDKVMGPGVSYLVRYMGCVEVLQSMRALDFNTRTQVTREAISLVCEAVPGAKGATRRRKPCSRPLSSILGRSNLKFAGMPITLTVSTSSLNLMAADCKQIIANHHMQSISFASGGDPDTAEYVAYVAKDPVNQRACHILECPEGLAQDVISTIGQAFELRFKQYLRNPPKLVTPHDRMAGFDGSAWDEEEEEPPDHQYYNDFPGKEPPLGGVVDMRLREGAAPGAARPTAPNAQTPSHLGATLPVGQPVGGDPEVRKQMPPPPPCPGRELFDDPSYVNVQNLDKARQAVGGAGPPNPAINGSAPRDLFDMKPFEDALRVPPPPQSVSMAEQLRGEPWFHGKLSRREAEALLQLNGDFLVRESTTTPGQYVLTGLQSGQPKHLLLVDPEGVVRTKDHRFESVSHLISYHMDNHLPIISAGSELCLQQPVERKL

T6: SFN 1-236 14-3-3 (domain begin residue: 1, domain end residue: 236), P31947
T6 chain: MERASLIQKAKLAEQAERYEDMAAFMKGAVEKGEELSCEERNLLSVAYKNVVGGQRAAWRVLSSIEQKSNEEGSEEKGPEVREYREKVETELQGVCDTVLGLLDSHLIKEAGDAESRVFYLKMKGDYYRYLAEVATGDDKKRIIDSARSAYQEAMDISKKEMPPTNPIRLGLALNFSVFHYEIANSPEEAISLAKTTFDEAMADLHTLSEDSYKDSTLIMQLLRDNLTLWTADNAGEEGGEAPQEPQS

One test deals with T1, SPRED3 1-117 WH1 (domain begin residue: …. Briefly: phage ELISA signal ratio (GST-PRM binding over GST background); higher = stronger binding of peptide-phage to the PRM. The gist of the method: (§1)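 Each value is the phage ELISA signal on the glutathione S-transferase (GST)-domain fusion divided by the signal on GST alone. Human peptide recognition domains were expressed in 96-well plates, fused to the C-terminus of GST, and selected against an M13 phage library carrying randomized, cysteine-free, glycine-flanked hexadecapeptides on the gene-8 major coat protein. After five selection rounds, approximately 48 individual clones from rounds 4 and 5 were tested by phage ELISA, and positive clones were sequenced.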
Take VTPQEMWEEYIATLQI: the “phage ELISA signal ratio” value turned out to be 23.4. Still for that read-out and setting: the figure for EPDYGTAWFQHMMQEW is 31; for WTWMGDEEVFYHESLL it is 23.8. The same measure, in the same setting: the figure for HEMFLWDGETVMQVWW is 20.8; for MWMWDGMQVVHLFEQY it is 20.5.

The target of the next test is T2, SPSB2 26-221 SPRY (domain begin …. The test is described as above. In short, it runs like this:
as §1
As for VVYTGVDHNGNMYPVR, the “phage ELISA signal ratio” value is 9.45. Still for that read-out and setting: the result for FEEMELVGDLNNNMMP reads 32.8; that for MVDLNGNTYSESMVAV, 33.8.

On to WREEPHFHRDENGNII, for which the “phage ELISA signal ratio” value was 28.9. Same read-out and setting: the result for IVDTYWAMENNNVGTV reads 29.6; that for ERVMDLNGNWITKSVA, 10.8.

Turning to MEVFDMNGNYPVRSRT, the “phage ELISA signal ratio” value came out at 25. Same read-out and setting: the result for PWHARDMNGNWTQRIE reads 12.3; that for WLAQDYNNNHMWLDWK, 27.1. The same measure, in the same setting: the figure for YYLDENQNWISEGFLW is 12.1. The same measure, in the same setting: the figure for YEEFLDLNSNLQGLKT is 12.3. For the molecule AHFELMNNNWLVPEFW, the “phage ELISA signal ratio” value came out at 30.8.

The target of a further test is T3, SPRED2 1-124 WH1 (domain begin residue: …. The description is as above. In short, it runs like this: as §1
For SSMWWTDTGDMYLRPE, the “phage ELISA signal ratio” value was determined as 4.88.

Consider GAGELEWYPIWWDVTH, for which the “phage ELISA signal ratio” value was 17.3. The same measure, in the same setting: the figure for NLWPEVEPIMDNWQPS is 6.67; for AWFEGPFDTSHWQWEA it is 7.72; for HPIFNDAGGLQGWFSY it is 11.1.

The target of a further test is T4, SND1 650-910 TUDOR+SNase (domain begin …. The description is as above. The gist of the method: as §1
With GDYMSMLFMQEWGPFN, the “phage ELISA signal ratio” value stood at 5.51. For the molecule MNFMDIWDHMAIPPEQ, the “phage ELISA signal ratio” value was found to be 7.06.

For another test, the target named is T5, SHC1 149-317 PID (domain begin residue: …. The test is described as above. In short, it runs like this: as §1
HVQWINHSFMMDMPQN: the “phage ELISA signal ratio” value was 15.5. Same read-out and setting: the figure for ESEGSHYWNYFADAIA is 18.2; for WEGYYQFLVPDTHTSE it is 18.9; for EWNKNLHWFEVFDQEV it is 20.3.

For the next test, the target named is T6, SFN 1-236 14-3-3 (domain begin residue: …. Described as above. In short, it runs like this: as §1
As for DWVLYKEWVPQWPHNF, the “phage ELISA signal ratio” value is 17.1.

For the origin of these results see the supplement of paper PMC7724964.
